From PubChem BioAssay (NCI)
This is part of a sample that, as a whole, favours compounds with a hit. Of some 83,000 tested, about 20% had one in any assay.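 Method: cells in 96-well plates; compound added at one concentration; 48 h incubation; percent growth measured; values under 10 scored active.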 The source made the active and inactive calls.

Key:
Test in all cases: NCI-60 one-dose screen, 48 h (100 = growth as untreated, 0 = no growth, -100 = all killed)
Conditions in all cases: 10 µM unless noted
DU-145 prostate = test system: DU-145 prostate
K-562 leukemia = test system: K-562 leukemia
MALME-3M melanoma = test system: MALME-3M melanoma
MDA-MB-231 breast = test system: MDA-MB-231 breast
RXF 393 renal = test system: RXF 393 renal
SF-268 CNS = test system: SF-268 CNS
SF-295 CNS = test system: SF-295 CNS
SF-539 CNS = test system: SF-539 CNS
UACC-257 melanoma = test system: UACC-257 melanoma
M14 melanoma = test system: M14 melanoma

Measured: growth

COc1cc2nc3cc([N+](=O)[O-])ccc3c(NCCNCC(C)O)c2cc1OC (stereo not given)
inactive: SF-295 CNS 17.1%
active: DU-145 prostate -7.42% | K-562 leukemia 0.179% | MALME-3M melanoma -74.1% | MDA-MB-231 breast -39.5% | RXF 393 renal -56% | SF-268 CNS -15.4% | SF-539 CNS -21.6% | UACC-257 melanoma -56% | M14 melanoma -66.1%

O=C(Nc1ccccc1)Nc1ncnc2c1ncn2-c1ccc(Cl)cc1
inactive: DU-145 prostate 96.3% | K-562 leukemia 99.6% | MALME-3M melanoma 71.9% | MDA-MB-231 breast 80.8% | RXF 393 renal 91.7% | SF-268 CNS 97.1% | SF-295 CNS 76.4% | SF-539 CNS 107% | UACC-257 melanoma 109% | M14 melanoma 98.9%

O=C1c2c(c3c4ccccc4[nH]c3c3ccc4ccccc4c23)C(=O)N1CCN1CCNCC1
active: DU-145 prostate 8.13% | K-562 leukemia -41.5% | MDA-MB-231 breast -66.8% | M14 melanoma 6.23%
inactive: MALME-3M melanoma 80.7% | RXF 393 renal 91.6% | SF-268 CNS 80.1% | SF-295 CNS 89.4% | SF-539 CNS 82.6% | UACC-257 melanoma 109%

Oc1c(I)cc(I)cc1CNCCN(Cc1ccccn1)Cc1ccccn1
active: DU-145 prostate -74.1% | K-562 leukemia 0.636% | MALME-3M melanoma -62.1% | MDA-MB-231 breast -36.1% | RXF 393 renal -85.5% | SF-268 CNS 1.18% | SF-295 CNS -84.6% | SF-539 CNS -56.6% | UACC-257 melanoma -58.7% | M14 melanoma -32.5%

C[PH+](c1nc2ccccc2nc1[PH+](C)C(C)(C)C)C(C)(C)C.C[PH+](c1nc2ccccc2nc1[PH+](C)C(C)(C)C)C(C)(C)C.[Au+].[Cl-] (stereo not given)
active: DU-145 prostate -99.5% | K-562 leukemia 1.72% | MALME-3M melanoma -67.1% | MDA-MB-231 breast -90.3% | RXF 393 renal -87.9% | SF-268 CNS -91% | SF-295 CNS -88% | SF-539 CNS -91.6% | UACC-257 melanoma -88.3% | M14 melanoma -100%

COC(=O)c1nc(-c2ccccc2)oc1S(=O)(=O)Cc1ccccc1
inactive: DU-145 prostate 109% | MDA-MB-231 breast 85.2% | RXF 393 renal 96.8% | SF-268 CNS 93.1% | SF-295 CNS 103% | SF-539 CNS 100% | UACC-257 melanoma 85.1% | M14 melanoma 48%
active: K-562 leukemia 2.87% | MALME-3M melanoma -78.7%

CCCCCCCCCCC(CN(CC)CC)C(O)c1ccccc1 (stereo not given)
active: K-562 leukemia -21.2% | MALME-3M melanoma -37.3% | RXF 393 renal -7.14% | M14 melanoma -44.1%
inactive: DU-145 prostate 29.1% | MDA-MB-231 breast 10.1% | SF-268 CNS 40.5% | SF-295 CNS 36.5% | SF-539 CNS 32.1% | UACC-257 melanoma 18.2%

C=CC(=O)N1CCN(c2cccc(Oc3nccc(Nc4nnc(-c5ccc(Br)cc5)s4)n3)c2)CC1
inactive: DU-145 prostate 78.5% | K-562 leukemia 22.2% | MALME-3M melanoma 65.2% | MDA-MB-231 breast 75.2% | RXF 393 renal 74.7% | SF-268 CNS 74.8% | SF-295 CNS 55.8% | SF-539 CNS 72.7% | UACC-257 melanoma 80.6% | M14 melanoma 44.9%

NC(=O)c1cccc(-n2ccc3cc(NC(=O)c4ccc(N5CCOCC5)c(C(F)(F)F)c4)ccc32)n1
inactive: DU-145 prostate 60.8% | K-562 leukemia 36.6% | MALME-3M melanoma 65.4% | MDA-MB-231 breast 49.6% | SF-268 CNS 66.8% | UACC-257 melanoma 74.6% | M14 melanoma 66.5%
active: RXF 393 renal -21.1% | SF-295 CNS -52.1% | SF-539 CNS -15.4%

COc1ccc(OC)c(-c2nc(SCC(=O)c3ccc(C#N)cc3)[nH]c(=O)c2C#N)c1
inactive: DU-145 prostate 99.6% | K-562 leukemia 111% | MALME-3M melanoma 97.8% | MDA-MB-231 breast 101% | RXF 393 renal 105% | SF-268 CNS 93.3% | SF-295 CNS 99.5% | SF-539 CNS 93.8% | UACC-257 melanoma 99.9% | M14 melanoma 91.7%

CCN(CC)CCn1c2ccc(O)cc2c2sc3cc(O)ccc3c(=O)c21
inactive: DU-145 prostate 43.6% | K-562 leukemia 14.8% | MALME-3M melanoma 15.6% | MDA-MB-231 breast 43.5% | RXF 393 renal 26.6% | SF-268 CNS 42% | SF-295 CNS 17.6% | SF-539 CNS 18.1% | UACC-257 melanoma 55.4% | M14 melanoma 19.6%

O=C(O)c1cn(C2CC2)c2cc(N3CCN(C(=O)N(c4ccccc4)c4nc(-c5ccccc5)cs4)CC3)c(F)cc2c1=O
inactive: DU-145 prostate 15.4% | SF-268 CNS 19% | M14 melanoma 17.7%
active: K-562 leukemia 9.77% | MALME-3M melanoma 2.79% | MDA-MB-231 breast -48% | RXF 393 renal 8.65% | SF-295 CNS -0.773% | SF-539 CNS -7.39% | UACC-257 melanoma 1.71%

COc1ccc(Nc2nc(-c3cc(O)c(C)c(C)c3O)cs2)cc1
inactive: DU-145 prostate 87.3% | K-562 leukemia 23.9% | MALME-3M melanoma 95.2% | MDA-MB-231 breast 88.5% | RXF 393 renal 78.7% | SF-268 CNS 64.7% | SF-295 CNS 84.1% | SF-539 CNS 81.6% | UACC-257 melanoma 98.1% | M14 melanoma 76.2%

CCC1=C[C@@H]2C[C@]3(C(=O)OC)c4[nH]c5ccccc5c4CC[N@+](CC(=O)Nc4cc5c(cc4OC)N(C)[C@H]4[C@@](O)(C(=O)OC)[C@H](OC(C)=O)[C@]6(CC)C=CCN7CC[C@]54[C@@H]76)(C2)[C@H]13
inactive: DU-145 prostate 117% | K-562 leukemia 106% | MALME-3M melanoma 102% | MDA-MB-231 breast 98.2% | RXF 393 renal 114% | SF-268 CNS 105% | SF-295 CNS 107% | SF-539 CNS 106% | UACC-257 melanoma 101% | M14 melanoma 97.7%

COC(=O)[C@@H](CCCCNC(=O)[C@]12CCC(C)(C)C[C@@H]1C1=CC[C@@H]3[C@@]4(C)C/C(=C/c5ccco5)C(=O)C(C)(C)[C@@H]4CC[C@@]3(C)[C@]1(C)CC2)NC(=O)[C@]12CCC(C)(C)C[C@@H]1C1=CC[C@@H]3[C@@]4(C)C/C(=C/c5ccco5)C(=O)C(C)(C)[C@@H]4CC[C@@]3(C)[C@]1(C)CC2
inactive: DU-145 prostate 115% | K-562 leukemia 95.8% | MALME-3M melanoma 102% | MDA-MB-231 breast 92.4% | RXF 393 renal 119% | SF-268 CNS 104% | SF-295 CNS 101% | SF-539 CNS 97.1% | UACC-257 melanoma 100% | M14 melanoma 107%

CCCCCCC12CCC(=O)N1CCc1cncn12 (stereo not given)
inactive: DU-145 prostate 109% | K-562 leukemia 100% | MALME-3M melanoma 120% | MDA-MB-231 breast 110% | RXF 393 renal 92.4% | SF-268 CNS 120% | SF-295 CNS 105% | SF-539 CNS 106% | UACC-257 melanoma 101% | M14 melanoma 113%

COc1ccc(/C=C/C(=O)c2cc3c(N)c(C(=O)Nc4cccc5ccccc45)sc3nc2C)cc1
inactive: DU-145 prostate 84.5% | K-562 leukemia 28.8% | MALME-3M melanoma 64.7% | MDA-MB-231 breast 93% | RXF 393 renal 63.4% | SF-268 CNS 74.5% | SF-295 CNS 54.4% | SF-539 CNS 76.9% | UACC-257 melanoma 65.2% | M14 melanoma 60%

CCN(CC)CC(O)COc1c(Br)c(Br)c(Br)c2c1OC(C)(C)C2 (stereo not given)
active: MALME-3M melanoma -30.1% | SF-295 CNS 1.69%
inactive: DU-145 prostate 117% | K-562 leukemia 23.9% | MDA-MB-231 breast 44.7% | RXF 393 renal 99.4% | SF-268 CNS 83% | SF-539 CNS 108% | UACC-257 melanoma 140% | M14 melanoma 41.3%

CN1CCN(C(=O)c2ccc(NC(=O)c3cc4c(nn3)NCCN4Cc3cc(Cl)ccc3Cl)cc2)CC1
active: K-562 leukemia 6.45%
inactive: DU-145 prostate 88.2% | MALME-3M melanoma 73.8% | MDA-MB-231 breast 82.2% | RXF 393 renal 64.2% | SF-268 CNS 58.9% | SF-295 CNS 67.6% | SF-539 CNS 52.3% | UACC-257 melanoma 101% | M14 melanoma 72.6%

CC1(C)CC(=O)C2=C(C1)N(c1ccc(OC(F)(F)F)cc1)C(N)=C(C#N)C2c1ccc(Br)cc1F (stereo not given)
inactive: DU-145 prostate 96.5% | K-562 leukemia 75.5% | MALME-3M melanoma 46.8% | MDA-MB-231 breast 61.2% | RXF 393 renal 42.9% | SF-268 CNS 36.6% | SF-295 CNS 42.2% | SF-539 CNS 75% | UACC-257 melanoma 80.9% | M14 melanoma 79.1%

CC(C)Cn1cnc2c(=O)[nH]c(N)nc21
inactive: DU-145 prostate 109% | K-562 leukemia 99.9% | MALME-3M melanoma 98.3% | MDA-MB-231 breast 114% | RXF 393 renal 94.4% | SF-268 CNS 106% | SF-295 CNS 99.2% | SF-539 CNS 104% | UACC-257 melanoma 84.1% | M14 melanoma 105%

N#CC1=C(N)Oc2c(sc3c(Br)cccc23)C1c1ccc(Cl)cc1 (stereo not given)
active: K-562 leukemia 7.37% | MDA-MB-231 breast 9.21% | RXF 393 renal -18% | SF-295 CNS 6.9% | SF-539 CNS -38.2% | M14 melanoma 1.7%
inactive: DU-145 prostate 20% | MALME-3M melanoma 50.4% | SF-268 CNS 20.2% | UACC-257 melanoma 64%

COc1cc(OC)c(/C=C/C(=O)c2c(OC)cccc2OC)c(OC)c1
active: DU-145 prostate 6.79% | RXF 393 renal -60.8% | SF-295 CNS 1.38% | SF-539 CNS -11.4% | M14 melanoma -44.3%
inactive: K-562 leukemia 10.5% | MALME-3M melanoma 51.4% | MDA-MB-231 breast 15% | SF-268 CNS 32% | UACC-257 melanoma 43.6%
